# Reference: PubChem BioAssay (NCATS)
# Results filed as inconclusive are left out. Unmarked numbers belong to inactive results. The source made the active and inactive calls. Calls follow the shape of the dose curve; as a rule, active = well fitted inhibition curve with a large enough effect; inconclusive = small, poorly fitted or top-dose-only effect; inactive = no such curve, though single readings can be large or run the other way.
# Tested on: Zika virus NS2B-NS3 protease (unlinked)
# Assay: Optimization of GU AMC qHTS for Zika virus inhibitors: Unlinked NS2B-NS3 protease assay (AID 1347151); also: nearly all actives have a fitted effect of over 80% in size;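 as to activity change, negative = inhibition: 0% = no-inhibitor control and -100% = no-enzyme control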
# Conditions: recombinant ZIKV NS2B-NS3 protease, fluorogenic AMC substrate; series mostly up to 52.5 µM; activity change, negative = inhibition: at the top concentration
# Text: Avindra Nath, Ph.D., National Institute of Neurological Disorders and Stroke (NINDS), Bethesda, MD
# Radhakrishnan Padmanabhan, Ph.D., Georgetown University (GU), Washington D.C.
# Zika Virus causes congenital defects, including microcephaly and is associated with Guillain-Barre syndrome, eningoencephalitis and myelitis in infected adult. […] Using a target-based approach, we hope to establish a screening paradigm to uncover novel, cell-active NS2B-NS3 protease (Zika Virus) specific inhibitors from NCATS' collection of small molecules using qHTS.
# Early Translation Branch (ETB)
# National Center for Advancing Translational Sciences (NCATS), Rockville, MD
# National Institute of Health (NIH), Bethesda, Maryland
# Padmanabhan lab provided the NS2B hydrophilic domain and NS3 protease domain in a noncovalent complex used for the unlinked assay. Control compound aprotinin is obtained from Thermo Scientific (#78432; Waltham, Massachusetts). NS2B-NS3 AMC substrate (Bz-Nle-Lys-Arg-Arg-AMC; Nle-KRR-AMC) purchased from Bachem (#I-1995; Torrance, CA). Ac-VKTGKR-AMC purchased from Genscript or Bachem, Ac-FAAGKR-AMC purchased from Genscript, Ac-GLVKRR-AMC purchased from Genscript, Ac-LKKR-AMC purchased from Genscript.
# GU AMC unlinked NS2B-NS3 protease qHTS protocol:
# Briefly, 3 microL of Zika virus unlinked NS2B-NS3 protease (25 nM for linked final concentration), in assay buffer (10 mM Tris-HCl pH 8.0 with 0.01% Tween 20) was dispensed into a 1,536-well solid-bottom black plate (Greiner Bio One, Monroe, NC). Twenty-three nL of compounds (final concentration range 7.28 nM to 114 microM) or control Aprotinin (final concentration range 3.47 nM to 114 microM) were transferred via Wako Pin-tool (Wako Automation, Richmond, VA). […] Plates were then read immediately on a ViewLux High-throughput CCD imager (PerkinElmer, Waltham, MA) equipped with standard UV fluorescence optics (340(30) nm excitation, 450(20) nm emission) then incubated (room temperature, protected from light) for 15 minutes (~20% conversion). The change in fluorescence intensity over the 15-minute reaction period was normalized against no-inhibitor and no-enzyme controls and the resulting percent inhibition data were fitted to a 4-parameter Hill equation. Aprotinin was used as the intraplate control.
# Potency is read from the fitted curve at half-maximal effect.
Compound,Potency,"activity change, negative = inhibition"
C[C@H](O)C(=O)C1=Nc2c(nc(N)[nH]c2=O)NC1,23.8 µM (active),
CCCCCCCCCCCCCCC[C@H](O)[C@H](N)CO,,53.3%
O=c1onc2n1-c1cc(Br)ccc1OC2,,-0.804%
COc1ccc(-c2cc3ncc(C)n3c(Nc3ncccc3C(N)=O)n2)cc1OC,26.7 µM (active),
COc1ccccc1N1CCN(CCCCN2C(=O)c3ccccc3C2=O)CC1,23.8 µM (active),
NCC(O)(CS(=O)(=O)O)c1ccc(Cl)cc1 (stereo not given),,0.965%
CC(C)NC[C@H](O)COc1ccc(CC(N)=O)cc1,,-2.57%
Cc1nc2c(OCc3ccccc3)cccn2c1CC#N,,-0.496%
CCCn1c(=O)c2c(ncn2C)n(CCC)c1=O,,0.299%
CCn1c(=O)[nH]c2cc(Cl)c(Cl)cc21,,-10.3%
COc1ccc(CCn2nnnc2C2(c3ccc(C)cc3)CC2)cc1,,3.79%
CC(=O)/C(C)=N/O,,10.9%
CNc1ncnc2c1ncn2[C@H]1C[C@H](OP(=O)(O)O)[C@@H](COP(=O)(O)O)O1,,-2.36%
COc1ccc(NC(=O)c2ccc(-c3ccc(-c4noc(C)n4)cc3C)cc2)cc1N1CCN(C)CC1,,16.5%
O=C1Cc2c([nH]c3ccc(Br)cc23)-c2ccccc2N1,,-17.8%
OC[C@H]1O[C@H](n2cnc3c(N[C@H]4CCC[C@@H]4O)ncnc32)[C@H](O)[C@@H]1O,,2.09%
C=CC1(C)CC(=O)C2(O)C(C)(O1)C(OC(C)=O)C(O)C1C(C)(C)CCC(O)C12C (stereo not given),,2.58%
Cc1nc(N=Nc2cc(S(=O)(=O)O)c3cc([N+](=O)[O-])cc(S(=O)(=O)O)c3c2)c(COP(=O)(O)O)c(C=O)c1O,26.7 µM (active),
CN(C)S(=O)(=O)c1ccc2c(c1)/C(=C/c1cc3c([nH]1)CCCC3)C(=O)N2,,-7.99%
N=S(=O)(O)Cc1noc2ccccc12,,4.02%

Compound,Potency,"activity change, negative = inhibition"
NCC(O)c1ccc(O)c(O)c1 (stereo not given),,-3.73%
CC(C)C[C@H](NC(=O)[C@H](O)[C@H](N)Cc1ccccc1)C(=O)O,,3.91%
N#C/C(=C\c1ccc(O)c(O)c1)C(=O)NCCc1ccccc1,2.38 µM (active),
Nc1ccc(N2C(=O)c3ccccc3C2=O)c(Cl)c1,,-1.58%
CSC(N)=NCCC[C@H](N)C(=O)O,,2.23%
CC(C)(CO)Cc1cc(C(C)(C)C)c(O)c(C(C)(C)C)c1,,-11.6%
O=C(O)C1CCCNC1 (stereo not given),,-1.35%
CN(CC[C@@H](Oc1ccc(C(F)(F)F)cc1)c1ccccc1)CC(=O)O,,-0.507%
O=C(O)c1ccccc1Nc1ccccc1,,2.02%
O=c1[nH]c(=S)[nH]c(-c2ccccc2)c1Cc1c(O)ccc2ccccc12,7.52 µM (active),
NCCCCN,,7.67%
O=C(N[C@@H](Cc1ccccc1)C(=O)CCl)OCc1ccccc1,,8.24%
N[C@H](C(=O)O)[C@H](O)C(=O)O,,2.46%
NC1(C(=O)O)CC1,,-1.49%
N[C@@H](CCC(=O)N[C@H](CSN=O)C(=O)NCC(=O)O)C(=O)O,,2.4%
CN(C)C(=O)/N=N/C(=O)N(C)C,,-0.796%
CC(=O)SC1CC2=CC(=O)CC[C@]2(C)C2CC[C@@]3(C)C(CC[C@@]34CCC(=O)O4)C12 (stereo not given in full),,8.81%
COc1ccc(C(=O)NCc2cccnc2)cc1C(=O)NCc1cccnc1,,-5.01%
CC(=O)O[C@H]1CC2(C)[C@@H](C[C@@H](O)[C@H]3[C@@]4(C)CC[C@@H](O)[C@@H](C)[C@@H]4CC[C@@]32C)C1=C(CCC=C(C)C)C(=O)O (stereo not given in full),,-2.5%
CCCCCC(O)CCCC(=O)O (stereo not given),,0.936%
